Compound activity as filed in PubChem.
Dicer processing: inhibitors of human Dicer processing of pre-microRNA; Q9UPY3; cat-ELCCA pre-miR-21 Dicer processing, chemiluminescence; stronger effect = higher value; z-score at 25 µM; hit rate 6% among 47,000; in the data active = z-score above about 3, passing the limit was not always enough;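 note: higher signal means more uncleaved substrate so more Dicer inhibition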
Each line names hits and unclear results; the compound was inactive in the other large screens. Shown is part of a subset that was picked to be rich in hits.

Cc1nc(N=Nc2ccc(S(=O)(=O)O)cc2S(=O)(=O)O)c(COP(=O)(O)O)c(C=O)c1O	Dicer processing 3.1
CSc1n[nH]c(=O)n1-c1ccc2c(c1)OCCO2	none
O=C(c1cnc2cc(-c3ccccc3)nn2c1)c1cc(Cl)ccc1O	none
CCOC(=O)C(=CNc1nc2ccc(F)cc2s1)C(=O)OCC	none
COC(=O)c1c(N)oc2c(-c3ccc(C)cc3)c3c(C(=O)OC)c(N)oc3cc12	Dicer processing 3.8
Cc1ccc(S(=O)(=O)Nc2ccc(O)c(Br)c2)cc1	none
CN(CCOC(=O)c1cc2ccccc2oc1=O)c1ccc(C(F)(F)F)cc1[N+](=O)[O-]	none
